# Test results from PubChem BioAssay.
# Activity calls are given as the source filed them. Unless noted, the rule behind the calls is not given here.
# Tests used:
# [1] = system: XIP peptide (Xip251-270) binding; test: XIP fragment 251-270 binding compounds – biochemical, small-molecule microarray, fluorescence 635/667 nm, 0.1 µg/mL protein, primary screen (AID 1182); details: fluorescent protein binding, 635 nm, higher = more signal, called active from +8 up or from −8 down
# XIP peptide (Xip251-270) = test: compounds binding XIP fragment 251-270 – biochemical, small-molecule microarray, fluorescence 635/667 nm, 0.5 µg/mL protein, primary screen (AID 1183); details: fluorescence 635 nm, higher = more signal
# [2] = blood-stage malaria parasite viability loss – strain 3D7, DAPI fluorescence, 100 nL, primary screen (AID 1184);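 note: parasites grown inside human red blood cells in medium with human serum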; details: P. falciparum 3D7 growth, 3 d, higher = more signal
# [3] = biological target: Homeobox protein Hox-A13 (Mus musculus) (UniProt Q62424); test: disruptors of Hoxa13 oligonucleotide interaction – biochemical, fluorescence polarization, labeled oligonucleotide, primary screen (AID 1185); details: Hoxa13:DNA binding, 15 min, higher = more signal, called active from +8 up or from −8 down
# [4] = blockers of DNA damage checkpoint Chk1 activation – imaging, HeLa, hydroxyurea, phospho-Chk1 antibody, percent positive cells, primary screen (AID 1186); details: hydroxyurea-induced phospho-Chk1 immunofluorescence imaging, higher = more signal
# [5] = blockers of DNA damage checkpoint Chk1 activation – imaging, HeLa, hydroxyurea, phospho-Chk1 nuclear intensity, primary screen (AID 1187); details: hydroxyurea-induced phospho-Chk1 immunofluorescence imaging, higher = more signal
# Homeobox protein Hox-A13 (Mus musculus), sequence (Q62424 whole entry, looked up): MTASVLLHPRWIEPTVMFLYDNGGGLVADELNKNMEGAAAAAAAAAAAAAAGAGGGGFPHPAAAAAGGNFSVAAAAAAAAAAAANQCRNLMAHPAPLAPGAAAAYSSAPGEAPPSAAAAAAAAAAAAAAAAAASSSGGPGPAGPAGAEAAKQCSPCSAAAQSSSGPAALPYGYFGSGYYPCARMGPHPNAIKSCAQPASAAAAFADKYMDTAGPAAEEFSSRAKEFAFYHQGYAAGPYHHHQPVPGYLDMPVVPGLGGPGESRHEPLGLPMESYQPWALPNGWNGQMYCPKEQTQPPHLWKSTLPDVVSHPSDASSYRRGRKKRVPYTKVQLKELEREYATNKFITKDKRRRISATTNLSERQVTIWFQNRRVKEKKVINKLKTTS
Structure (SMILES),composite z-score [1],composite z-score (XIP peptide (Xip251-270)),z-score [2],z-score [3],z-score [4],z-score [5]
O=C1O[C@H](c2ccccc2)[C@H](c2ccccc2)N2[C@H]1[C@@H](C(=O)NC[C@H](O)c1ccccc1)[C@]1(C(=O)Nc3ccc(C#CCCO)cc31)[C@H]2c1ccc(O)cc1,-0.105 (inactive),0.278,-1.23,-0.545 (inactive),0.289 (inactive),0.0974 (inactive)
CC(C)C[C@@H]1NC(=O)[C@H]2C[C@@H](C(=O)NCCCCCNC(=O)CS)[C@@H](c3cccc(OCCO)c3)N2C1=O,1.38 (inactive),0.713,-0.159,-3.89 (inactive),-0.351 (inactive),0.184 (inactive)
CCOC(=O)[C@H]1C[C@H]2O[C@@]23C[C@H]1C(=O)N1CCCC1[C@@H]3O[Si](C)(C)C(C)(C)C (stereo not given in full),-0.0593 (inactive),-0.829,-0.329,-5.3 (inactive),-0.0084 (inactive),-0.115 (inactive)
CCN(CC)c1ccc(N2CC=CC34O[C@@H]5/C=C\CCCOC(=O)C5[C@H]3C(=O)N(C(CO)C(C)C)[C@@H]4C2=O)cc1 (stereo not given in full),1.05 (inactive),0.559,0.604,-6.07 (inactive),0.169 (inactive),-0.0477 (inactive)
CC(=O)Nc1cc(Br)ccc1C(=O)O,1.16 (inactive),0.53,1.96,0.273 (inactive),0.1 (inactive),0.0714 (inactive)
CC(C)Cc1ccc(CN2CC[C@@H](NS(=O)(=O)c3ccccc3)C2)cc1,-0.479 (inactive),0.0054,-0.438,-4.79 (inactive),-0.853 (inactive),-1.1 (inactive)
CC(C)CNC(=O)[C@@]1(c2ccc([N+](=O)[O-])cc2)CC(=O)N(CC23CC4CC(CC(C4)C2)C3)[C@@H]1c1ccc(CO)cc1,1.1 (inactive),0.796,0.0716,-4.17 (inactive),-0.471 (inactive),-0.141 (inactive)
COc1cc2c(cc1OC)CN(C(=O)[C@@H]1[C@H]3C(=O)O[C@H](c4ccccc4)[C@H](c4ccccc4)N3[C@H](c3ccccc3OCCO)[C@@]13C(=O)Nc1ccc(C#CCNC(N)=O)cc13)CC2,0.12 (inactive),0.811,-2.17,2.09 (inactive),-0.229 (inactive),-0.232 (inactive)
CC(C)=CCCC(C)=CC(O)C1C=CC2C(=O)N(c3ccccc3)C(=O)C2N1Nc1ccccc1 (stereo not given),0.634 (inactive),0.828,-0.168,-3.67 (inactive),0.881 (inactive),0.352 (inactive)
COCCOC(=O)N1C(=O)[C@@]2(c3ccccc31)[C@H](C(=O)Nc1nc3ccccc3s1)[C@H]1C(=O)O[C@H](c3ccccc3)[C@H](c3ccccc3)N1[C@@H]2c1ccc(OCCO)cc1,0.886 (inactive),0.805,-1.13,0.34 (inactive),-0.178 (inactive),-0.249 (inactive)
C[C@H]1NC(=O)[C@H](Cc2ccccc2)NC(=O)[C@@]23C(=O)N[C@@H](Cc4ccccc4)C2[C@H](C)[C@@]2(C)O[C@H]2C3/C=C/C/C=C\CNC1=O (stereo not given in full),-0.325 (inactive),-1.16,-1.45,-5.77 (inactive),-0.227 (inactive),0.0899 (inactive)
COC(=O)[C@@]1(Cc2ccccc2)N=C(c2ccc(OCCCO)cc2)O[C@H]1c1ccccc1N=[N+]=[N-],0.856 (inactive),0.887,-2.27,0.459 (inactive),-0.48 (inactive),-0.775 (inactive)
Cc1ccc(S[C@]2(C(=O)NCCN3CCOCC3)CC(=O)N(Cc3cc(C(F)(F)F)cc(C(F)(F)F)c3)[C@@H]2c2ccc(CO)cc2I)cc1,0.476 (inactive),0.241,0.439,-2.98 (inactive),-0.064 (inactive),-0.0538 (inactive)
COCCOC(=O)N1C(=O)[C@@]2(c3ccccc31)[C@H](C(=O)NC[C@H](O)c1ccccc1)[C@H]1C(=O)O[C@H](c3ccccc3)[C@H](c3ccccc3)N1[C@@H]2c1ccc(OCCO)cc1,0.868 (inactive),0.645,-2.02,-4.33 (inactive),-0.293 (inactive),-0.262 (inactive)
COCCOC(=O)N1C(=O)[C@@]2(c3cc(C#CC4(O)CCCCCC4)ccc31)[C@H](C(=O)N1CCCCCCC1)[C@H]1C(=O)O[C@H](c3ccccc3)[C@H](c3ccccc3)N1[C@@H]2c1ccccc1OCCO,-0.0713 (inactive),0.762,-2.39,3.19 (inactive),-0.0968 (inactive),0.298 (inactive)
